ST2 IL33 inh: inhibitors of human ST2 (IL1RL1) binding to IL-33, primary screen, biochemical, AlphaLISA; AlphaLISA ST2-Fc/biotin-IL-33 interaction, 1 h; 78,000 compounds, 2.3% hits; Interleukin-1 receptor-like 1 (Homo sapiens), Q01638; inhibition, % for hits at 17 µM; in the data active means inhibition above about 30%
Target sequence (Q01638 whole entry, looked up): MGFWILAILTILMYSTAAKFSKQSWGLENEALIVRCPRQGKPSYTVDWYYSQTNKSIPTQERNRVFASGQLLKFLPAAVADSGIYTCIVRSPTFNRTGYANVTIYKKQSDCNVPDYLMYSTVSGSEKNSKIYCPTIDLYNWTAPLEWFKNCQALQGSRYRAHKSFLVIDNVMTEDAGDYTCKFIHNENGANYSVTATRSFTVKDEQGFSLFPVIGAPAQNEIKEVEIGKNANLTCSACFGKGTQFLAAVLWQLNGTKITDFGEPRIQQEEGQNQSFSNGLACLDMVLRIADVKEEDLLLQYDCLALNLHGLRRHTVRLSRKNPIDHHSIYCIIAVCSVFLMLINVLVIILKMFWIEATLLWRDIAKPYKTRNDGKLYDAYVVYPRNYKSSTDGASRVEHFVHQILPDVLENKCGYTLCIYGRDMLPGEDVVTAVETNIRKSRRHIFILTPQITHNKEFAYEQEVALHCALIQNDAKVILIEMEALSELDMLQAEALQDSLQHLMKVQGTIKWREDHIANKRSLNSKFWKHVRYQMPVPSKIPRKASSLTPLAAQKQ
* marks the source's active call; other numbers are inactive results; ! = not active in a repeat. This excerpt belongs to a sample that is enriched for hits.

COc1ccccc1-c1ccnc(-n2ncc(C(=O)NCc3cccc(F)c3)c2C2CC2)n1 was read as ST2 IL33 inh inactive.
Screening CCOc1ccc(Sc2cc(C(=O)O)c3ccccc3n2)cc1 returned ST2 IL33 inh inactive.
COc1ccc2cc3cc(C(=O)NCCCN4CCCC4)oc3nc2c1 was read as ST2 IL33 inh 33%*!.
Screening CCC(=O)N1CCc2cc(Br)cc(S(=O)(=O)NCCCN3CCCCC3)c21 returned ST2 IL33 inh inactive.
COc1ccc(C2=NNC(c3ccccc3)C2)c(O)c1 (stereo not given) was read as ST2 IL33 inh inactive.
COC(=O)[C@@H]1Cc2ncn(C(C)C)c2CN1S(=O)(=O)c1ccc(C#N)cc1 was read as ST2 IL33 inh 35%*.
`Cc1ccc(S(=O)(=O)N=C2C=C(Nc3cccc(C)c3)C(=O)c3ccccc32)cc1` gave ST2 IL33 inh 84%*.
For CCCCC1(C)OC(=O)C(=Cc2ccc(OC)c(I)c2)C(=O)O1 (stereo not given) the results were ST2 IL33 inh inactive.
For CCNc1ccc(N)c(C)c1C the results were ST2 IL33 inh 79%*.
Cn1c(=O)c2c(nc(SCC(=O)Nc3ccc4c(c3)OCO4)n2Cc2ccccc2)n(C)c1=O was read as ST2 IL33 inh inactive.
`CCOc1cc(/C=C2\C(=O)NC(=O)N(c3ccccc3)C2=O)ccc1O` gave ST2 IL33 inh inactive.
`COC(=O)[C@@H]1Cc2ncn(Cc3ccc(Cl)cc3)c2CN1C(=O)COc1ccccc1` gave ST2 IL33 inh inactive.
For COc1cc(NC(C)=O)c(OC)cc1NC(C)=O the results were ST2 IL33 inh inactive.
For CCOc1ccc(OCC)c(S(=O)(=O)N2CCN(c3nc(C)cc(N(C)C)n3)CC2)c1 the results were ST2 IL33 inh inactive.
Screening O=S(=O)(c1ccccc1)c1nc(-c2ccc(F)cc2)oc1N1CCCCC1 returned ST2 IL33 inh inactive.
For Cc1ccc(C)c(OCC(=O)Nc2sc3c(c2C(N)=O)CCCC3)c1C the results were ST2 IL33 inh inactive.
Screening CC(C)(CC1Cc2ccccc2C1)NC(=O)C1CC2(CCNCC2)CN1 (stereo not given) returned ST2 IL33 inh inactive.
`COc1ccc(C(=O)CSc2nc3c([nH]2)c(=O)n(C)c(=O)n3C)c(F)c1` gave ST2 IL33 inh inactive.
Cc1cccc(C(=O)Nc2ccc(NC(=O)c3ccc(C)c([N+](=O)[O-])c3)cc2)c1 was read as ST2 IL33 inh 32%*.
Cc1nc2ccc(Br)cc2[nH]1 was read as ST2 IL33 inh inactive.
O=C(Nc1ccccc1C(=O)NCCN1CCOCC1)c1ccc(Cl)cc1Cl was read as ST2 IL33 inh inactive.
`Fc1ccc(CN2CCN(c3ccccn3)CC2)cc1Br` gave ST2 IL33 inh 33%*.
`COc1cc(/C=C2\C(=O)N(c3ccccc3)N=C2C)ccc1OCc1ccc(F)cc1` gave ST2 IL33 inh inactive.
Screening COc1ccccc1N1C(=O)CC(N2CCN(c3ccc(F)cc3)CC2)C1=O (stereo not given) returned ST2 IL33 inh inactive.
For CCC(=O)Nc1c(C(=O)Nc2ccccc2F)oc2ccccc12 the results were ST2 IL33 inh inactive.
For COc1cccc(-c2ccccc2NC(=O)C2CCN(Cc3cccc4ncccc34)CC2)c1 the results were ST2 IL33 inh inactive.
N/C(=N/OC(=O)N1c2ccccc2Sc2ccccc21)c1ccccc1 was read as ST2 IL33 inh 50%*.
Screening COc1ccc(NCC(O)Cn2c(C)c(C)c3ccccc32)cc1 (stereo not given) returned ST2 IL33 inh 32%*.
For O=C(NCC1(Cn2cccn2)CC1)C1CCCN(Cc2ccco2)C1 (stereo not given) the results were ST2 IL33 inh inactive.
Screening COc1cccc(NC(=O)NC[C@H]2O[C@@H](CO)[C@@H](O)[C@H]2N2CCC(C)CC2)c1 returned ST2 IL33 inh inactive.
`O=S(=O)(N=C(Nc1ccc(Br)cc1)c1ccccc1)c1ccccc1` gave ST2 IL33 inh inactive.
Screening CCn1cnc2cc(NCc3ccc(OC)c(OC)c3)ccc21 returned ST2 IL33 inh inactive.
COc1cccc(/C=C2/C(=O)NN(c3ccc(C)c(Cl)c3)C2=O)c1OCC#N was read as ST2 IL33 inh inactive.
Screening CC(=O)N1c2c(cc(Br)cc2S(=O)(=O)Nc2ccccc2F)CC1C (stereo not given) returned ST2 IL33 inh inactive.
O=C(CN1CCCN(Cc2ccccc2)S1(=O)=O)Nc1ccc(Cl)cc1 was read as ST2 IL33 inh inactive.
`N#Cc1c([N+](=O)[O-])cc([N+](=O)[O-])cc1S(=O)(=O)Cc1ccccc1` gave ST2 IL33 inh inactive.
Screening Cn1cc(C(=O)NC2CCCCCC2)c2c3ccccc3n(C)c2c1=O returned ST2 IL33 inh inactive.
`COc1ccccc1C1C(Oc2ccccc2C)C(=O)N1c1cccc([N+](=O)[O-])c1` (stereo not given) gave ST2 IL33 inh 33%*.
c1cn(-c2ccc(-c3noc([C@@H]4CCCN4)n3)cn2)cn1 was read as ST2 IL33 inh inactive.
